# According to PubChem BioAssay (NCATS):
# Records with an inconclusive call do not appear.
# Experiment: qHTS Assay for Lipid Storage Modulators (AID 1519)
# Details: Drosophila S3 cells, BODIPY lipid droplet/cell ratio, laser cytometry; measured here: cell count channel max response; cells loaded with oleic acid
# How it was run: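 Cells seeded at 5,000 per well were treated with compounds over a concentration series and loaded with oleic acid (400 uM, as added). Lipid droplet fluorescence (488 nm excitation, 500-530 nm channel) was read by laser-scanning cytometry and normalized to 20 uM Triacsin C.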
row,Compound,max response [%]
1,O=C(O)COc1ccc(Cl)cc1Cl,-3.68
2,O=C1C=CC(=O)c2c(O)cccc21,-12.3
3,O=C(O)CNCP(=O)(O)O,16.5
4,CC(=O)OC1CC2C(C)(C)C(=O)C=C[C@]2(C)C2CC[C@]3(C)C(=CC(=O)OC3c3ccoc3)[C@]12C (stereo partly drawn),5.48
5,Cc1nc2cnc(N3CCNCC3)nc2n(C)c1=O,18.7
6,COc1cc2c(cc1O)CC1c3c(cc(O)c(OC)c3-2)CCN1C (stereo not drawn),24.1
7,ClC1=C(Cl)C2(Cl)C3C4C=CC(C4)C3C1(Cl)C2(Cl)Cl (stereo not drawn),9.06
8,O=S1OCC2C(CO1)C1(Cl)C(Cl)=C(Cl)C2(Cl)C1(Cl)Cl (stereo not drawn),-0.733
9,c1ccc(N=Nc2ccccc2)cc1,-21.5
10,C[N+]1([O-])[C@@H]2CC(OC(=O)[C@@H](CO)c3ccccc3)C[C@@H]1[C@H]1O[C@H]12 (stereo partly drawn),26
11,CC(C)[C@@]1(NC(=O)[C@@H]2C[C@@H]3c4cccc5[nH]cc(c45)C[C@H]3N(C)C2)O[C@@]2(O)C3CCCN3C(=O)[C@H](Cc3ccccc3)N2C1=O (stereo partly drawn),-13.2
12,CC(C)NC(=O)N1CCC2(CCNCC2)CC1,1.41
13,CCOCN(C(=O)CCl)c1c(C)cccc1CC,-6.11
14,CNCC[C@@H](Oc1ccc(C(F)(F)F)cc1)c1ccccc1,-30.3
15,CNC(=O)O/N=C/C(C)(C)SC,14.3
16,CN1CC[C@@]2(CCCN(C(=O)c3ccco3)C2)C1,10.7
17,O=C1c2ccccc2-c2cccc3cccc1c23,9.47
18,c1cc(CN2CCC3(CCNCC3)CC2)ccn1,10.7
19,C[C@]12CC[C@H](O)CC1=CCC1C2CC[C@]2(C)C(=O)CC[C@@H]12 (stereo partly drawn),-17.2
20,Clc1ccc(CS[C@@H](Cn2ccnc2)c2ccc(Cl)cc2Cl)cc1,-14.6

row,Compound,max response [%]
1,CCNc1nc(Cl)nc(NC(C)C)n1,2.72
2,COc1cc2c(cc1-c1cc3cc4ccoc4cc3oc1=O)OCO2,6.63
3,C=CCc1ccc(OC)cc1,21.3
4,CC(C)CN1CC2(CCN(C(=O)c3ccncc3)CC2)C1,11.7
5,ClC1=C(Cl)C2(Cl)C3C(Cl)C=CC3C1(Cl)C2(Cl)Cl (stereo not drawn),11.3
6,ClC1=C(Cl)C2(Cl)C3C4CC(C5OC45)C3C1(Cl)C2(Cl)Cl (stereo not drawn),8.98
7,ClC(Cl)=C(c1ccc(Cl)cc1)c1ccc(Cl)cc1,14.6
8,CCc1cccc(CC)c1N(COC)C(=O)CCl,-0.808
9,C/C=C/c1ccc2c(c1)OCO2,10.4
10,C=CCc1ccc2c(c1)OCO2,13.6
11,CCNC[C@H](O)c1cccc(O)c1,-11.3
12,N#Cc1ccc(CN2CC[C@@]3(CCCNC3)C2)cc1,16.6
13,N#Cc1ccc(CN2CCC3(CC2)CCN(C(=O)Oc2ccccc2)CC3)cc1,-4.88
14,CCCN1CCc2cccc3c2C1Cc1ccc(O)c(O)c1-3 (stereo not drawn),-26.8
15,COP(=S)(OC)Oc1ccc([N+](=O)[O-])cc1,19.5
16,CC(C)C[C@H]1C(=O)N2CCCC2[C@]2(O)O[C@](NC(=O)[C@@H]3C=C4c5cccc6[nH]c(Br)c(c56)C[C@H]4N(C)C3)(C(C)C)C(=O)N12 (stereo partly drawn),-32
17,O=C(Oc1ccccc1)N1CCC2(CCCN(C(c3ccccc3)c3ccccc3)C2)CC1,7.72
18,c1ccc(N2CCC3(CCNCC3)CC2)cc1,-7.04
19,COc1ccc2c(c1O)-c1c(OC)c(OC)cc3c1[C@H](C2)N(C)CC3,5.35

# Same assay, conditions: Drosophila S3 cells, BODIPY lipid droplet/cell ratio, laser cytometry; measured here: lipid channel max response; cells loaded with oleic acid
row,Compound,max response [%]
1,O=C(O)COc1ccc(Cl)cc1Cl,-7.52
2,O=C1C=CC(=O)c2c(O)cccc21,-1.73
3,O=C(O)CNCP(=O)(O)O,20.1
4,CC(=O)OC1CC2C(C)(C)C(=O)C=C[C@]2(C)C2CC[C@]3(C)C(=CC(=O)OC3c3ccoc3)[C@]12C (stereo partly drawn),6.78
5,Cc1nc2cnc(N3CCNCC3)nc2n(C)c1=O,25.8
6,COc1cc2c(cc1O)CC1c3c(cc(O)c(OC)c3-2)CCN1C (stereo not drawn),38.2
7,ClC1=C(Cl)C2(Cl)C3C4C=CC(C4)C3C1(Cl)C2(Cl)Cl (stereo not drawn),23.4
8,O=S1OCC2C(CO1)C1(Cl)C(Cl)=C(Cl)C2(Cl)C1(Cl)Cl (stereo not drawn),5.32
9,c1ccc(N=Nc2ccccc2)cc1,-24.4
10,C[N+]1([O-])[C@@H]2CC(OC(=O)[C@@H](CO)c3ccccc3)C[C@@H]1[C@H]1O[C@H]12 (stereo partly drawn),27.4
11,CC(C)[C@@]1(NC(=O)[C@@H]2C[C@@H]3c4cccc5[nH]cc(c45)C[C@H]3N(C)C2)O[C@@]2(O)C3CCCN3C(=O)[C@H](Cc3ccccc3)N2C1=O (stereo partly drawn),-14.4
12,CC(C)NC(=O)N1CCC2(CCNCC2)CC1,7.12
13,CCOCN(C(=O)CCl)c1c(C)cccc1CC,-5.22
14,CNCC[C@@H](Oc1ccc(C(F)(F)F)cc1)c1ccccc1,-28.9
15,CNC(=O)O/N=C/C(C)(C)SC,23.9
16,CN1CC[C@@]2(CCCN(C(=O)c3ccco3)C2)C1,19.3
17,O=C1c2ccccc2-c2cccc3cccc1c23,28.5
18,c1cc(CN2CCC3(CCNCC3)CC2)ccn1,18.5
19,C[C@]12CC[C@H](O)CC1=CCC1C2CC[C@]2(C)C(=O)CC[C@@H]12 (stereo partly drawn),-14.9
20,Clc1ccc(CS[C@@H](Cn2ccnc2)c2ccc(Cl)cc2Cl)cc1,-18.3

row,Compound,max response [%]
1,CCNc1nc(Cl)nc(NC(C)C)n1,11.1
2,COc1cc2c(cc1-c1cc3cc4ccoc4cc3oc1=O)OCO2,25.9
3,C=CCc1ccc(OC)cc1,23.9
4,CC(C)CN1CC2(CCN(C(=O)c3ccncc3)CC2)C1,11.8
5,ClC1=C(Cl)C2(Cl)C3C(Cl)C=CC3C1(Cl)C2(Cl)Cl (stereo not drawn),18.4
6,ClC1=C(Cl)C2(Cl)C3C4CC(C5OC45)C3C1(Cl)C2(Cl)Cl (stereo not drawn),15.6
7,ClC(Cl)=C(c1ccc(Cl)cc1)c1ccc(Cl)cc1,26.1
8,CCc1cccc(CC)c1N(COC)C(=O)CCl,0.291
9,C/C=C/c1ccc2c(c1)OCO2,20.9
10,C=CCc1ccc2c(c1)OCO2,31.4
11,CCNC[C@H](O)c1cccc(O)c1,-12.3
12,N#Cc1ccc(CN2CC[C@@]3(CCCNC3)C2)cc1,21.9
13,N#Cc1ccc(CN2CCC3(CC2)CCN(C(=O)Oc2ccccc2)CC3)cc1,-1.78
14,CCCN1CCc2cccc3c2C1Cc1ccc(O)c(O)c1-3 (stereo not drawn),-25.9
15,COP(=S)(OC)Oc1ccc([N+](=O)[O-])cc1,-54.1
16,CC(C)C[C@H]1C(=O)N2CCCC2[C@]2(O)O[C@](NC(=O)[C@@H]3C=C4c5cccc6[nH]c(Br)c(c56)C[C@H]4N(C)C3)(C(C)C)C(=O)N12 (stereo partly drawn),-33.2
17,O=C(Oc1ccccc1)N1CCC2(CCCN(C(c3ccccc3)c3ccccc3)C2)CC1,16.7
18,c1ccc(N2CCC3(CCNCC3)CC2)cc1,-8.78
19,COc1ccc2c(c1O)-c1c(OC)c(OC)cc3c1[C@H](C2)N(C)CC3,2.2
